Measurements: PubChem BioAssay (NCI)
This is part of a sample that, as a whole, favours compounds with a hit. Of some 83,000 tested, about 20% had one in any assay.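 96-well plates, one dose, 48 hours. Percent growth reported; active if below 10.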 Active and inactive are the calls of the source.

Assays:
Assay in all cases: NCI-60 one-dose screen, 48 h (100 = growth as untreated, 0 = no growth, -100 = all killed)
Settings in all cases: 10 µM unless noted
[1] = test system: SR leukemia
[2] = test system: RPMI-8226 leukemia
[3] = test system: OVCAR-8 ovarian
[4] = test system: OVCAR-5 ovarian
[5] = test system: OVCAR-4 ovarian
[6] = test system: SK-OV-3 ovarian
[7] = test system: IGROV1 ovarian
[8] = test system: OVCAR-3 ovarian
[9] = test system: HS 578T breast
[10] = test system: NCI/ADR-RES ovarian
[11] = test system: T-47D breast
[12] = test system: BT-549 breast
[13] = test system: MDA-MB-435 melanoma
[14] = test system: SW-620 colon
[15] = test system: MCF7 breast
[16] = test system: HCT-116 colon
[17] = test system: HCC-2998 colon
[18] = test system: KM12 colon

Measured: growth

NC(=S)N1N=C(c2ccccc2)CC1c1cn(-c2ccccc2)nc1-c1ccc(OCc2ccccc2)cc1 (stereo not drawn)
inactive: [1] 109% | [2] 90.9% | [3] 96.4% | [4] 104% | [5] 109% | [6] 112% | [7] 113% | [8] 110% | [9] 96.3% | [10] 112% | [11] 95.2% | [12] 113% | [13] 109% | [14] 106% | [15] 97.3% | [16] 88.5% | [17] 103% | [18] 99.5%

N#C/C(=C\c1ccc([N+](=O)[O-])s1)c1nc2cc(Cl)ccc2s1
active: [1] -0.613% | [2] -13.4% | [3] 3.27% | [7] -16.2% | [10] -5.71% | [12] -6.72% | [14] 1.39% | [15] 4.17% | [16] -36.4%
inactive: [4] 63.6% | [5] 13.4% | [6] 65.1% | [8] 20.9% | [9] 77.6% | [11] 58.7% | [13] 29.6% | [17] 14.9% | [18] 81.4%

CC(=O)O[C@H]1Cc2c([nH]c3ccccc23)[C@@H](c2ccc(Cl)cc2)N1C(=O)CCNC(C)(C)C
inactive: [2] 44.2% | [3] 83.4% | [4] 59.6% | [5] 64.6% | [6] 90.5% | [7] 24.6% | [8] 70.8% | [9] 62.3% | [10] 91.8% | [11] 74.3% | [12] 53.7% | [13] 70% | [14] 61.1% | [15] 34.3% | [16] 20.8% | [17] 60.3% | [18] 66.6%
active: [1] 3.79%

Cn1ccnc1C(=O)/C=C/c1ccc(CC(=O)Nc2ccc(F)cc2)cc1
active: [2] 1.1% | [8] 6.19% | [16] 4.94% | [18] 6.52%
inactive: [1] 14.4% | [3] 12.7% | [4] 65.5% | [5] 30.3% | [6] 85.4% | [7] 39.3% | [9] 57.7% | [10] 21.7% | [11] 28.8% | [12] 23.6% | [13] 19.7% | [14] 10.1% | [15] 28% | [17] 85.4%

CC1=CCC(OC(=O)C(C)(O)CCC(O)(C(=O)OC2(C)C=CC(O)(C(C)C)CC2)C(C)C)(C(C)C)CC1 (stereo not drawn)
inactive: [1] 103% | [2] 107% | [3] 105% | [4] 108% | [5] 109% | [6] 105% | [7] 101% | [8] 108% | [9] 105% | [10] 108% | [11] 93.9% | [12] 114% | [13] 104% | [14] 103% | [15] 97.9% | [16] 101% | [17] 112% | [18] 108%

CC(=O)Nc1ccc(-n2cnc3cc(-c4ccc(OCCN5CCCCC5)cc4)ccc32)cc1
inactive: [2] 54% | [3] 87.1% | [4] 104% | [5] 82.6% | [6] 139% | [7] 97.4% | [8] 98.4% | [9] 95.3% | [10] 97.2% | [11] 107% | [12] 99.4% | [13] 102% | [15] 70.6% | [17] 119% | [18] 29%
active: [1] -9.89% | [14] -29% | [16] -51.2%

Cc1ccc(NC(=O)c2cc(-c3nc4ccccc4s3)c(=O)n(NS(=O)(=O)c3ccc(Cl)cc3)c2N)cc1
inactive: [1] 95% | [2] 94.6% | [3] 103% | [4] 110% | [5] 103% | [6] 108% | [7] 99.7% | [8] 103% | [9] 104% | [10] 105% | [11] 98.7% | [12] 115% | [13] 99.4% | [14] 111% | [15] 93.7% | [16] 95.6% | [17] 118% | [18] 98.8%

NCCCCCCNc1cc(-c2cccc(OC(F)(F)F)c2)nc2ccc(N3CCCC3)cc12
active: [1] -24.7% | [2] -37.8% | [3] 2.63% | [5] -39.8% | [7] -55.6% | [8] -82.4% | [9] -54% | [10] 5.01% | [11] -15.4% | [13] -99.8% | [14] -86.3% | [15] -72.6% | [16] -63.3% | [17] -66.5% | [18] -82.7%
inactive: [4] 12.6% | [6] 93.6% | [12] 55.7%

CC1(C)c2[nH]c3ccccc3c2C[C@]2(C)[C@H]3C(=O)C=C4[C@@H]5C[C@@](C)(C(N)=O)CC[C@]5(C)CC[C@@]4(C)[C@]3(C)CC[C@@H]12
inactive: [1] 45.8% | [2] 42.3% | [3] 75.1% | [4] 93.3% | [5] 54.4% | [6] 71.3% | [7] 84.4% | [8] 69.9% | [9] 71.4% | [10] 71.2% | [11] 20.3% | [12] 70.7% | [13] 83.6% | [14] 79.4% | [15] 35.3% | [16] 46.3% | [17] 79.2% | [18] 67.5%

Cc1cc2nc3c4cccc(O)c4n(CCN(C)C)c3nc2cc1C
inactive: [3] 38% | [4] 55.3% | [5] 44.4% | [6] 46.3% | [7] 19.1% | [8] 45.4% | [9] 72.8% | [10] 32.3% | [11] 64.3% | [12] 77.4% | [13] 45.4% | [14] 20.6% | [15] 23.5% | [16] 22% | [17] 24.5% | [18] 37.7%
active: [1] 4.12% | [2] -5.71%

Cn1ccnc1C(=O)/C=C/c1ccc(CC(=O)Nc2ccc(Cl)cc2)cc1
active: [1] 6.73% | [2] -7.76% | [3] -27.7% | [8] 4.49% | [9] 8.18% | [11] 2.07% | [14] 7.1% | [16] 7.88% | [18] 9.56%
inactive: [4] 22.9% | [5] 36.9% | [6] 58.7% | [7] 13% | [10] 10.8% | [12] 17.6% | [13] 17.6% | [15] 25.5% | [17] 30.3%

COc1cc2c(=O)n(CCCN(C)C)c3c4cc5c(cc4ccc3c2cc1OC)OCO5
inactive: [3] 48.3% | [4] 112% | [5] 69.9% | [6] 102% | [7] 31.9% | [8] 65.5% | [9] 67.1% | [10] 53.5% | [11] 85.8% | [12] 47.8% | [13] 67.6% | [14] 38.6% | [15] 25.3% | [16] 30.6% | [17] 86.8% | [18] 47.8%
active: [1] 9.59% | [2] 6.97%

C/C(=N\Nc1cc(C)nc2ccc(Br)cc12)c1ccc([N+](=O)[O-])cc1
active: [1] 1.78%
inactive: [2] 27.5% | [3] 50.8% | [4] 111% | [5] 47% | [6] 84.1% | [7] 53.4% | [8] 26.8% | [9] 96.8% | [10] 81.1% | [11] 62% | [12] 105% | [13] 72.6% | [14] 49.3% | [15] 43.9% | [16] 13.3% | [17] 55.8% | [18] 75.5%

CCN(CC)c1ccc(C(=O)c2ccccc2)cc1
inactive: [1] 86.2% | [2] 95.8% | [3] 97% | [4] 100% | [5] 97.3% | [6] 98.6% | [7] 89.8% | [8] 103% | [9] 102% | [10] 89.4% | [11] 83.3% | [12] 109% | [13] 105% | [14] 102% | [15] 98.7% | [16] 91.3% | [17] 107% | [18] 101%

CN1C(N2CCN(S(=O)(=O)c3ccccc3)CC2)=NS(=O)(=O)c2ccccc21
active: [7] -25.4%
inactive: [1] 32.2% | [2] 98.4% | [3] 80% | [4] 97.9% | [5] 111% | [6] 109% | [8] 101% | [9] 82.5% | [10] 99.7% | [11] 101% | [12] 119% | [13] 109% | [14] 123% | [15] 91.1% | [16] 109% | [17] 101% | [18] 91.5%

O=S(=O)(NCCNc1nccc(-c2c(-c3cccc(F)c3)nc3sccn23)n1)c1ccccc1
inactive: [1] 29.3% | [2] 43.5% | [3] 33.9% | [4] 79.6% | [5] 40% | [6] 57.2% | [8] 58.9% | [9] 55.5% | [10] 46.3% | [11] 18.8% | [12] 50.4% | [13] 17.4% | [14] 44.5% | [15] 21.7% | [16] 22.7% | [17] 66.4% | [18] 28.8%
active: [7] 4.9%
